# IkB signaling = inhibitors of IkB signaling in ABC-DLBCL cells. AID 445. Potency, µM (series often up to 57.1 µM), inactives show at the top dose IkBa stabilization activation. ABC-DLBCL IkBa-CBG/CBR dual luciferase ratio, 4 h; response scale: scaled: untreated 0%, proteasome inhibitor 100%. 110,000 compounds, 0.04% hits; active = well fitted curve in the direction sought with a large enough effect in the signal ratio, not every such curve was filed as active; inconclusive = small, poorly fitted or top-dose-only effect, or a change in a side signal; the % refers to the signal ratio;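 also: potency is read from the fitted curve at half-maximal effect; the direction sought is a rising ratio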
#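 Curves were fitted separately to fusion (green), unfused (red) and ratio luminescence, then classed by r2, magnitude and activity. Cells: OCI-Ly3, 4 h compound plus doxycycline at 37C; 10 uM MG-132 defined full response.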
# IMPase cell inh = IMPase inhibition in cells | CHO-M1 cells, IP1 accumulation, HTRF TR-FRET ratio | inhibition (IP1 accumulation), % at 46.1 µM | 120,000 tested, under 10 active; active = well fitted curve in the direction sought with a large enough effect in the signal ratio, not every such curve was filed as active; inconclusive = small, poorly fitted or top-dose-only effect, or a change in a side signal; inactive = no such curve, though single readings can be large or run the other way; the % refers to the signal ratio;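 also: cells stimulated with carbachol in lithium chloride buffer; plate controls were DMSO basal wells for no effect and reference inhibitor wells for full effect; higher means more IMPase inhibition seen as more IP1 and lower FRET ratio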
#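 The IP-One HTRF competitive assay in carbachol-stimulated CHO-M1 cells quantifies cellular IP1. Compounds spanned up to 46 uM final, and activity is expressed as AC50 from concentration-response fits of the ratio and donor data.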
# p53ts 32C kill = p53ts cell cytotoxicity, permissive temperature; AID 924; Potency, µM (titrated, usually from 46.1 µM), for the others: at the top dose activity change, negative = cytotoxicity, usual class: cytotoxic; 130,000 compounds, 0.93% hits; H1299-p53A138V at 32C, ATP luminescence viability, 24 h;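 also: potency is read from the fitted curve at half-maximal effect; 0% = DMSO and -100% = full killing by reference compound; nearly all actives have a fitted effect of over 55% in size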
#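 ATP-content luminescence (ATPlite) read-out after 24 h compound exposure at 32C in H1299-p53A138V cells (600/well). Tested up to 46 uM. Normalized to DMSO (0%) and 100 uM tamoxifen (100% killing); Hill-fit AC50.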
# p53ts 39C kill = cytotoxicity in p53ts cells at nonpermissive temperature | H1299-p53A138V viability at 39C, ATP luminescence, 24 h | 130,000 compounds, 1.5% hits | Potency, µM (doses to about 46.1 µM), for the others: top-dose activity change, negative = cell killing, usual class: cytotoxic | AID 902; also: potency is read from the fitted curve at half-maximal effect; % is scaled to controls: 0 for no effect and ±100 for the full control effect; nearly all actives have a fitted effect of over 55% in size
# Hsp90 Hop PPI = changes Hsp90-Hop TPR2A binding signal, up or down | 71,000 compounds, 0.44% hits | AlphaScreen TPR2A-His6 binding biotin-Hsp90 C-terminal peptide | Potency, µM (top dose mostly 57 µM), inactives show at the highest dose activity change, negative = inhibition; active = well fitted curve in either direction with a large enough effect; inconclusive = small, poorly fitted or top-dose-only effect, or another doubt; also: potency is read from the fitted curve at half-maximal effect; % is scaled to controls: 0 for no effect and ±100 for the full control effect
# Luciferase inh = inhibitors of firefly luciferase; Potency, µM (highest dose often 57.1 µM), for the others: top-dose activity change, negative = inhibition, actives largely listed as inhibitors; 72,000 compounds, 2.2% hits; purified firefly luciferase, luminescence, 8 min; also: potency is read from the fitted curve at half-maximal effect; % is scaled to controls: 0 for no effect and ±100 for the full control effect; nearly all actives have a fitted effect of over 40% in size
# Target sequence (P08659 whole entry, looked up): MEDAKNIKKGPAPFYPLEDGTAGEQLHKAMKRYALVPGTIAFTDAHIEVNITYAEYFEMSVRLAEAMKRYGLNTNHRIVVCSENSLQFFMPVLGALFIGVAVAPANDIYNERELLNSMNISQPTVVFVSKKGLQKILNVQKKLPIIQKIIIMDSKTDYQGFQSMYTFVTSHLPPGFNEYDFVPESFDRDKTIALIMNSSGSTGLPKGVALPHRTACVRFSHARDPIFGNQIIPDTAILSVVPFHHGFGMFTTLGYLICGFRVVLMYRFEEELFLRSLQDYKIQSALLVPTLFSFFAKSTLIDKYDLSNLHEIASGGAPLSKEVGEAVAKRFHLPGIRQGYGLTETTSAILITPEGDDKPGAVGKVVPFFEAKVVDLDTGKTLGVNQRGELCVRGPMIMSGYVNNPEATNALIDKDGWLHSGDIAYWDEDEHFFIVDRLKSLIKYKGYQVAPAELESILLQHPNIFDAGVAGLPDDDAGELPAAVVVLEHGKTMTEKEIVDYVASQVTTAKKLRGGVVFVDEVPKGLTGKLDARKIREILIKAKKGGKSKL
#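 Luminescence read-out after 8 min at room temperature; enzyme reaction used luciferin plus 10 uM ATP (linear range) in imidazole buffer pH 7.2 with KCl, MgCl2, Tween 20 and BSA. Each sample was run as a titration.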
# An asterisk follows results filed as active; u = inconclusive; x = not tested or not shown; [ ] = remark or other dose. Only a selection was taken, and hits are over-represented in it overall. Unless noted, calls follow the shape of the dose curve; as a rule, active = well fitted curve in the direction sought with a large enough effect; inconclusive = small, poorly fitted or top-dose-only effect, or another doubt; inactive = no such curve, though single readings can be large; an effect the other way counts as inactive or inconclusive.
SMILES,IkB signaling,IMPase cell inh,p53ts 32C kill,p53ts 39C kill,Hsp90 Hop PPI,Luciferase inh
CCOc1ccc(CNC(=O)CSc2nnc(C)c3c(C)n(-c4ccccc4)nc23)cc1,1.4%,x,1.6%,25.1µM*,x,x
COc1cc(NC(=O)CCc2c(C)nc3nc(-c4cc(OC)cc(OC)c4)nn3c2C)cc(OC)c1,0.7%,x,6.0%,-15.7%,x,x
O=c1cnn(-c2ccccc2)c(-c2ccccc2)c1,-0.3%,0.6,-10.2%,-23.9%,3.0%,12.6µM*
Cc1ccc2nc(-c3ccc(Cl)c(NC(=O)c4ccc5c(c4)OCCO5)c3)oc2c1,-2.0%,x,-15.0%,30.7%,x,x
O=C(Nc1nc2c(s1)CCCC2)c1ccc2ncsc2c1,u,-5.0,u,u,-5.5%,3.16µM*
CCCCN(C)CC(O)Cn1cc(/C=C/C(=O)c2ccc(OC)c(OC)c2)c2ccccc21 (stereo not given),u,x,20µM*,15.8µM*,x,x
CCc1ccc(C2=CC(c3cccc(C)c3)n3c(nc4ccccc43)N2)cc1 (stereo not given),u,x,8.91µM*,5.01µM*,x,x
Cc1ccn2c(Nc3c(C)cccc3C)c(-c3ccc(Cl)s3)nc2c1,u,-1.1,5.6%,-11.1%,x,x
CCc1ccc(-c2nc(CN3CCCC(C(=O)N4CCN(c5cc(Cl)ccc5C)CC4)C3)c(C)o2)cc1 (stereo not given),u,x,12.6µM*,u,x,x
CC(C)S(=O)(=O)c1oc(-c2ccc(F)cc2)nc1S(=O)(=O)c1ccccc1,u,x,3.98µM*,0.794µM*,x,x
Cc1ccc(NS(=O)(=O)c2ccc3[nH]c4c(c3c2)CCCCCC4)cc1Cl,u,x,1.4%,25.1µM*,x,x
CCOc1ccc(NC(=O)CSc2oc(-c3cccs3)nc2S(=O)(=O)c2ccc(Cl)cc2)cc1,u,x,-22.8%,12.6µM*,x,x
COc1cc(C(=O)Nc2ccc(NC(=O)C3CC3)nc2)cc(OC)c1OC,0.1%,-1.9,-2.6%,9.6%,-5.0%,-2.8%
O=C(Nc1sc2c(c1C(=O)O)CCCC2)c1cccs1,u,-4.9,-25.4%,-7.7%,0.9%,-10.8%
O=C(Nc1cccc2nsnc12)c1ccc2c(c1)OCO2,x,-0.2,x,x,x,x
CCCCn1c(CN2CCN(c3cccc(Cl)c3)CC2)nc2c1c(=O)[nH]c(=O)n2C,4.4%,13.5,-5.3%,-20.2%,-2.1%,2.3%
CC(C)(C)c1ccc(NC(=O)CSc2nnc3scc(-c4ccccc4)n23)cc1,u,-2.6,50.8%,72.4%,x,x
S=C(Nc1ccccn1)c1ccccn1,u,5.3,u,u,10µM*,20µM*
O=NC1=C(c2c(O)[nH]c3ccccc23)CCCC1,0.6%,15.7,-3.1%,10.3%,2.8%,2.2%
Cc1ccc(Cl)cc1N1CCN(C(=O)C2CCCN(Cc3nc(-c4cccc(Cl)c4)oc3C)C2)CC1 (stereo not given),u,x,-15.0%,u,x,x
CCN(CC)CCn1c(=N)n(CC(O)COc2ccccc2C)c2ccccc21 (stereo not given),u,15.0,u,15.8µM*,x,x
COC(=O)c1ccc(OCC(=O)c2ccc(O)cc2O)cc1,u,-13.2,12.6µM*,12.6µM*,-5.7%,12.6µM*
COc1ccc(-n2c(/C=C/c3ccccc3F)nc3cc(OC)c(OC)cc3c2=O)cc1Cl,-0.6%,x,-6.2%,-12.0%,x,x
COC(=O)c1ccccc1NC(=O)c1noc2c1CSc1ccccc1-2,4.7%,x,2.5%,-11.5%,x,x
CCOc1ccc2nc(NC(=O)Nc3cccs3)sc2c1,u,x,15.8µM*,10µM*,-2.6%[2.3 µM],0.631µM*
SMILES,IkB signaling,IMPase cell inh,p53ts 32C kill,p53ts 39C kill,Hsp90 Hop PPI,Luciferase inh
COc1ccc2sc(NC(=O)CC(C)C)nc2c1,u,4.0,-21.4%,u,2.9%,25.1µM*
CCCCN(C)S(=O)(=O)c1cc(-c2cc(C)no2)ccc1C,-1.2%,x,2.4%,-8.4%,x,x
O=C(c1cccc(F)c1)N1CCC(c2c[nH]c3ccccc23)(c2c[nH]c3ccccc23)CC1,u,x,-5.4%,u,x,x
Cc1ccc(C)c(NC(=S)c2ccccn2)c1,x,2.9,x,x,x,x
CCOc1ccc(C2=C(C(=O)CC)Sc3nncn3N2C(=O)CC)cc1,u,x,11.2µM*,u,x,x
O=C(Nc1onc2c1CCCC2)c1ccccc1,-1.2%,x,u,u,x,x
COc1cccc(OCCSc2nnc3sc4ccccc4n23)c1,u,0.8,u,-28.5%,1.1%,-14.1%
CCOC(=O)c1cccc(NC(=O)c2cnccn2)c1,-0.6%,0.3,-1.5%,-10.1%,-3.2%,-1.2%
Cc1ccc(N2CC(NC(=O)C3CC3)CC2=O)cc1C (stereo not given),-1.1%,x,-8.6%,-8.9%,x,x
Cc1ccccc1NC(=O)CN(C)S(=O)(=O)c1cccc2nsnc12,-0.9%,x,8.0%,19.7%,x,x
COc1cc2cc3c4c(cc(OC)c(OC)c4c2cc1OC)CCN3C,3.4%[11.4 µM],20.5,31.6µM*,31.6µM*,u,-3.4%[11.4 µM]
CN(C)Cc1ccc(-c2cc3onc(-c4ccccc4)c3c(=O)n2C)cc1,12.6%[11.4 µM],x,-22.2%[9.22 µM],-22.7%[9.22 µM],1.0%[11 µM],3.98µM*
O=C(Cn1cnc2ccccc2c1=O)NCCC(=O)Nc1ccc2c(c1)OCCO2,2.9%,1.0,7.7%,2.6%,-2.3%,1.8%
CNC(=O)c1cc2cc(OC)ccc2oc1=N,-1.6%,-8.8,2.3%,-5.1%,-0.3%,-1.3%
CCC(=O)Nc1ccc(NC(=O)c2cccc(OC)c2)nc1,u,u,u,-29.7%,-3.4%,12.6µM*
COc1ccc(C2c3c(-c4ccccc4O)n[nH]c3C(=O)N2CCc2ccccc2)cc1 (stereo not given),u,x,46.9%,u,x,x
C=C/C(C)=C/[C@]1(C)SC(=O)C(C)=C1O,0.6%,0.5,5.5%,22.4%,-5.7%,2.9%
C[C@@H]1/C=C\CC(=O)OC[C@H](C)C(=O)N[C@@H](Cc2ccccc2)C(=O)OC1,x,x,-8.6%[9.22 µM],-0.5%[9.22 µM],x,-0.6%[11.4 µM]
O=C(OCC(=O)c1ccccc1Br)c1ccccn1,-0.2%,1.5,5.7%,-7.9%,25.1µM*,12.6µM*
Cc1ccc(NCc2nc3ccccc3n2C)cc1,-5.5%,2.5,u,u,-3.1%,12.6µM*
COc1cc(/C=c2\sc3nc(-c4ccncc4)nn3c2=O)ccc1OC(C)=O,-2.0%,u,-20.6%,-1.9%,u,3.16µM*
CCn1c(=O)c(C(=O)Nc2ccc(C(C)=O)cc2)nc2ccccc21,2.0%,-8.8,10µM*,12.6µM*,x,x
CC(C)c1cc(C(=O)Nc2cccc(Cl)c2)no1,u,6.7,u,-28.0%,6.2%,12.6µM*
COc1ccc(C(=O)Oc2c(CN3CCOCC3)cc(Cl)c3cccnc23)cc1,-2.1%,-1.6,-12.3%,u,-26.0%,3.0%
